Screening data from PubChem.
TrxR1 inh – inhibitors of rat thioredoxin reductase 1. O89049. 1% of 390,000 active. Potency, µM (highest dose often 114 µM), without a hit: top-dose activity change, negative = inhibition, most hits filed as inhibitors. recombinant rTrxR1, NADPH fluorescence consumption, selenite substrate. AID 588453; note: nearly all actives have a fitted effect of over 65% in size
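Rat TrxR1 (90 nM in the dispensed reagent) was pre-reduced with 400 uM NADPH for 5 min at room temperature, then incubated with compound for 15 min. After 400 uM selenite was added, NADPH fluorescence (Ex 340/Em 450 nm) was followed for 8 min.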
Sfp inh – inhibitors of Bacillus subtilis Sfp phosphopantetheinyl transferase; Q9F4F7; Biochemical Sfp PPTase activity, qHTS; Potency, µM, inactives show largest response in the series, negative = inhibition, actives largely listed as inhibitors; 3.5% of 310,000 active; AID 1490;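 note: the enzyme is Sfp with the accession as filed and its product quenches rhodamine fluorescence; 0% = enzyme reaction without inhibitor and -100% = no enzyme wells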
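Reaction rates are the 30-min fluorescence difference (ex 525, em 598 nm) in wells containing 15 nM Sfp, 5 uM rhodamine-CoA and 12.5 uM BHQ-2-YbbR at pH 7.6 with 10 mM MgCl2.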
TrxR1 substrate – rat thioredoxin reductase 1 substrate activity; Potency, µM (doses to about 114 µM), inactives show at the highest dose activity change, negative = substrate turnover; purified TrxR1 substrate turnover, NADPH consumption readout; O89049; 0.01% of 390,000 active; note: nearly all actives have a fitted effect of over 50% in size
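Rat TrxR1, dispensed at 90 nM, was prereduced with 400 uM NADPH (final) for 5 min at ~22 deg C, then incubated with compound 15 min before 400 uM selenite. A first-read NADPH fluorescence drop versus no-compound background flagged substrates.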
VDR inh – blocks the human vitamin D receptor; VDR-SRC2-3 peptide fluorescence polarization, 2 h; Potency, µM, without a hit: max response, negative = inhibition, actives largely listed as inhibitors; 0.93% of 400,000 active; AID 504847
Target sequence (P11473 whole entry, looked up): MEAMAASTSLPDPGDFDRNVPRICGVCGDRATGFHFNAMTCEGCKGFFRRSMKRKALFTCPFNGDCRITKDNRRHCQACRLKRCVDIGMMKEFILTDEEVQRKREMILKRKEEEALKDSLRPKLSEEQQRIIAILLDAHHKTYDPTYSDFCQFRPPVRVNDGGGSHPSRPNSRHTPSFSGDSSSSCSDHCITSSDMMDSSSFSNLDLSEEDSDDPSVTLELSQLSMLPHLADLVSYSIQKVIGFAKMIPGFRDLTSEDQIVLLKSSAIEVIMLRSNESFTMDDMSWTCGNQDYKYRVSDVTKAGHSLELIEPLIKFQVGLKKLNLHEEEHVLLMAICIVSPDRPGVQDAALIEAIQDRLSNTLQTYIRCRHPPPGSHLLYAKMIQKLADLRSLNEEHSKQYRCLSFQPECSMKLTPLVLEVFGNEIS
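FP read-out; VDR + SRC2-3 coactivator peptide; 23 nl compound by pintool; 2 h RT incubation; reagents held at 4 deg C, protected from light.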
mIDH1 inhibitor – inhibitors of human mutant IDH1 R132H; AID 602179; IDH1-R132H enzyme, NADPH consumption, diaphorase/resazurin fluorescence; Potency, µM (highest dose often 76.6 µM), for the others: at the highest dose activity change, negative = inhibition, most hits filed as inhibitors; O75874; 0.093% of 390,000 active; note: nearly all actives have a fitted effect of over 65% in size
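IDH1-R132H (0.5 ug/mL) preincubated 30 min with compound, then NADPH (0.016 mM) and alpha-KG (2 mM) added; 80 min at RT, pH 7.5. Remaining NADPH coupled via diaphorase/resazurin to fluorescence (540/590 nm); concentration-response curves normalized to no-enzyme control.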
PLK1 PBD block – inhibitors of human PLK1 polo-box domain binding. Plk1 PBD binding of FITC phosphopeptide, fluorescence polarization. Potency, µM, without a hit: max response, negative = inhibition, hits mostly inhibitors. P53350. 2.8% of 360,000 active. AID 720504; note: series mostly up to about 57 µM; nearly all actives have a fitted effect of over 65% in size
An asterisk follows results filed as active; ? = inconclusive; . = no result shown; [ ] = dose if it differs, or a comment. The list is not random: actives were taken first. Their share in the collection is about 5.2%. Calls come from the whole dose curve; as a rule, active = well fitted curve in the direction sought with a large enough effect; inconclusive = small, poorly fitted or top-dose-only effect, or another doubt; inactive = no such curve, though single readings can be large; an effect the other way counts as inactive or inconclusive. Unless noted, % is set by controls: 0 for no effect and ±100 for the full control effect; potency is the fitted concentration of half-maximal effect.

SMILES	TrxR1 inh	Sfp inh	TrxR1 substrate	VDR inh	mIDH1 inhibitor	PLK1 PBD block
CC(=O)C1=C(c2ccc(F)cc2)N(C(C)=O)n2c(nnc2C2CCCCC2)S1	15%[57.1 µM]	.	8%[57.1 µM]	12%	?	.
Cc1ccc(OCCn2cc(C(=O)C3CCCCC3)c3ccccc32)cc1	11%	.	-4%	-1%	4%	.
Cc1ccccc1-n1c(O)cc(=O)[nH]c1=S	?	56µM*	10%	-19%	8%	-7%
COc1ccc(C=C(C(C)=O)C(=O)c2ccccc2)cc1	.	.	.	.	.	-11%
CCOC(=O)C1=C(C)NC(=O)C1CC(=O)Nc1ccccc1 (configuration not stated)	.	79µM*	.	.	.	.
CC(=O)OCc1nc2sc(C)c(C)c2c(=O)[nH]1	3%	2%	-7%	3%	13%	-9%
CC(=O)c1ccc(OCC(=O)OCC(=O)N(CC(C)C)c2c(N)n(Cc3ccccc3)c(=O)[nH]c2=O)cc1	-8%	.	-4%	-5%	-2%	-2%
CCNc1cccc2c1C(=O)N(C)C2=O	1%	19%	6%	-1%	1%	24µM*
Cc1ccc(CNC(=O)CC[C@H]2O[C@@H](n3cc(C)c(=O)[nH]c3=O)C[C@@H]2O)o1	.	.	.	.	.	1%
CCNC(=S)Nc1ccc(OCc2nc3ccccc3s2)cc1	0%[57.1 µM]	20µM*	-6%[57.1 µM]	71µM*	2%	9.5µM*
O=C(Cn1ncc(Cl)c(Cl)c1=O)NC1CCCCC1	56µM*	.	1%	-1%	0%	-14%
CC(OC(=O)/C(C#N)=C/c1ccc(N(C)C)cc1)C(=O)N(C)Cc1ccccc1 (configuration not stated)	-9%	11%	-15%	70%	13%	3%
CC1CCN(S(=O)(=O)c2ccc3c(c2)N(C)C(=O)CC(=O)N3C)CC1	27%	-29%	0%	4%	13%	13µM*
O=C(/C=C/c1ccco1)Nc1cccc(C(=O)Nc2ccccc2C(=O)O)c1	11µM*	56µM*	-8%	?	13%	21µM*
COc1cc(CN2CCCC(C(=O)N3CCc4ccccc4C3)C2)cc(OC)c1OC (configuration not stated)	8%[57.1 µM]	-29%	3%[57.1 µM]	11%	-1%	-3%
O=C(O)c1c(F)c(F)c(F)c(F)c1-c1ccc(Cl)cc1	17%	9%	14%	1%	0%	-5%
c1ccc2c(c1)ncn2Cc1nnc2sc(-c3ccncc3)nn12	4%	16µM*	1%	-13%	3%	12µM*
Cc1nc(C)c(C(=O)Nc2nc3c(C)cccc3s2)o1	-9%	50µM*	0%	5%	5%	24µM*
CC1CN(C2CCN(S(=O)(=O)c3ccccc3)CC2)CC(C)O1 (configuration not stated)	-14%	79µM*	-5%	-9%	8%	-8%
O=C1C=CC(=O)c2c(O)c(Cl)c(Cl)c(O)c21	.	11µM*	.	4.5µM*	.	.
CS(=O)(=O)N(Cc1ccccc1)c1ccc(C(=O)NCCSCc2ccco2)cc1	?	28µM*	-16%	-15%	4%	-14%
CS(=O)(=O)/C(C#N)=C\c1cnc(S(=O)(=O)c2ccccc2)s1	.	3.5µM*	.	.	.	.
COc1ccc(OC)c(N2C(=O)c3ccccc3C2c2nnnn2-c2ccc3c(c2)OCCO3)c1 (configuration not stated)	.	.	.	.	.	-11%
O=C1C=CC(=O)N1Cc1cccnc1	79µM*	.	4%	0%	-3%	0%
CC(=O)N(C)C	.	15%	.	.	.	.
SMILES	TrxR1 inh	Sfp inh	TrxR1 substrate	VDR inh	mIDH1 inhibitor	PLK1 PBD block
CCC(C)CCCCCCCCCCC(=O)O (configuration not stated)	-4%	.	-14%	?	-4%	21µM*
Cc1cccc(C)c1NC(=S)N/N=C1\CC2CC=CC12 (configuration not stated)	-30%[57.1 µM]	?	2%	?	-8%	15µM*
Cc1sc2ncnc(Sc3ccccc3C(=O)Nc3ccc(Br)cc3)c2c1C	3%	50µM*	-12%	?	2%	-19%
CCOc1ccccc1NC(=O)C(=O)/C=C(\O)c1cc(OC)ccc1OC	-33%	-14%	-12%	?	0%	21µM*
Cc1cccc2cc(C3CC(c4cccs4)=NN3C(=O)CCC(=O)O)c(Cl)nc12 (configuration not stated)	-2%[57.1 µM]	1%	11%[57.1 µM]	?	0%	27µM*
COc1cccc(Cn2c(CNC(=O)c3cc([N+](=O)[O-])ccc3Cl)nc3cccnc32)c1	6%[57.1 µM]	.	-3%[57.1 µM]	17%	0%	.
CCCCCCN1C(=O)CC(NC(=O)OCC2c3ccccc3-c3ccccc32)C/C=C\C1C(C)C (configuration not stated)	14%	.	-3%	-2%	7%	-1%
BrC(=C\c1ccccc1)/C=N/N1CCN(c2ccccc2)CC1	4%[57.1 µM]	45µM*	-7%[57.1 µM]	79µM*	1%	-26%
O=C(CSc1ccc(-c2ccco2)nn1)Nc1ccccc1F	20µM*	32µM*	8%	?	-9%	-14%
CCCN=Cc1sc2ccc(OCC)cc2c1O	1%	50µM*	10%[57.1 µM]	-9%	2%	-10%
CCCCn1nc(C(=O)Oc2ccc3c(C)cc(=O)oc3c2)c2ccccc2c1=O	79µM*	3%	569%	?	9%	-10%
CCOc1ccc(Nc2nc(Cc3nnc(SCC(=O)NC4CCCCC4)n3C)cs2)cc1	9%	-8%	5%	0%	4%	-1%
Cc1nc(SCC(=O)c2ccccc2)c(C#N)c(-c2ccco2)c1C(=O)NCc1ccco1	50µM*	22µM*	15%	?	3%	?
O=C(NNC(=O)c1cc2ccccc2oc1=O)c1ccccc1	-16%	50µM*	-15%	-21%	-5%	?
COC(=O)c1cccc(NC(=S)Nc2cccc(Cl)c2Cl)c1	-48%	10%	14%[57.1 µM]	-14%	-2%	-24%
CCCCCCNC(=O)c1cc(-c2ccco2)nc2ccccc12	3.5µM*	?	104%	?	5%	27µM*
N#Cc1ccc(CN2CCC3(CC2)CCN(C(=O)c2cnccn2)CC3)cc1	.	21%	.	-16%	.	.
CCCCOCC1CC(CC#CCN2CCCCC2)C(=O)O1 (configuration not stated)	5%	-14%	2%	1%	8%	2%
COCCCNC(=S)NNC(=S)Nc1ccc(OC)cc1	-3%	50µM*	-2%	?	-2%	-23%
